The values below come from PubChem BioAssay AID1224856 (National Center for Advancing Translational Sciences (NCATS), 2016).

Inconclusive results are not listed. A call without a number means that no potency is given here. Active and inactive are the calls of the source. Calls follow the shape of the dose curve; as a rule, active = well fitted curve in the direction sought with a large enough effect; inconclusive = small, poorly fitted or top-dose-only effect, or another doubt; inactive = no such curve, though single readings can be large or run the other way.

The test can be described thus: Cell viability assay for measurement of the protective activity of small molecules against cell death caused by Zika virus infection in human astrocytes. The following applies: human astrocytes ZIKV-induced death, ATP luminescence, 72 h; series mostly up to 46.1 µM. The source says:
National Center for Advancing Translational Sciences [NCATS] Johns Hopkins University School of Medicine Florida State University Assay Overview: Zika virus infection causes cell death in certain cell types including human neural progenitor cells (hNPCs), astrocytes, and astrocytoma cell line (SNB-19). This cell viability assay measures the ATP content (level) in human astrocytes using a luminescence readout that is proportional to viable cell numbers. Decrease in the luminescence signal after Zika virus infection indicates the cell death caused by Zika virus. Small molecule inhibitors […] the decreased luminescence signal after Zika virus infection, indicating the protective effect of that small molecule on the cell death caused by Zika virus infection. This observed protective effect of small molecules against Zika virus induced cell death may result from inhibition of virus replication or cellular response to the virus infection.
Assay Protocol Summary: The medium for astrocytes contains AM basal medium (ScienCell, Cat.# 1801), AGS (ScienCell, Cat.# 1801), 10% FBS, and 1% Pen/Strep. The ATP content assay kit (PerkinElmer, Cat.# 6016731) was used to determine cell viability. The reagent was reconstituted and prepared as described by the manufacturer. Cells were seeded in 384- or 1536-well assay plates and cultured at 37 C with 5% CO2 for 16 to 20 hours. The typical cell seeding density in the 1536-well plate assay is 350 cells/well in 3 ul medium for astrocytes in the tissue cultured treated/PDL coated plates. Compounds were added to cells and incubated for one hour before addition of ZIKV solution to cells (2 FFU/cell). After incubation at 37 C with 5% CO2 for 72 hours, the reagent mixture of the ATP content assay kit was added to each well, followed by incubation at room temperature for 10 minutes. The luminescence intensity of the assay plates was measured using a ViewLux plate reader (PerkinElmer). […] The percentage inhibitions of the decreased cell viability by small molecule inhibitors were then calculated.
On to `O=C(O)CCC(=O)c1ccc(-c2ccccc2)cc1`, for which the Potency entry was “inactive”.
In the case of `CC(=O)OC(C)OC(=O)C(C)c1ccc(-c2ccccc2)c(F)c1` (stereo not given), the Potency entry was “inactive”.
The value for `S=C(SSC(=S)N1CCCCC1)N1CCCCC1` was 7.74 µM (active); that for `Cc1cccc(C#Cc2ccccc2)n1` was “inactive”; that for `CC(C(=O)O)c1ccc2c(c1)[nH]c1ccc(Cl)cc12` (stereo not given) was “inactive”.
The same measure for `c1ccc(CCNc2nc(-c3ccccc3)cs2)cc1`: “inactive”.
Regarding `Cc1c(C(=O)O)c(O)cc2c1C(=O)c1c(O)c([C@@H]3O[C@H](CO)[C@@H](O)[C@H](O)[C@H]3O)c(O)c(O)c1C2=O`, the Potency entry is “inactive”.
As for `N#CC1(c2ccc(NC(=O)c3cccnc3NCc3ccncc3)cc2)CCCC1`, the Potency entry was “inactive”.
Consider `O=c1oc2cc(O)ccc2s1`, for which the Potency result was “inactive”.
Consider `O=C(O)c1ccccc1Nc1cccc(C(F)(F)F)c1`, for which the Potency entry is “inactive”.
`COP(=S)(OC)SCN1C(=O)c2ccccc2C1=O`: the Potency entry is “inactive”.
For the compound `O=C1C(Cl)=C(NCCN2CCOCC2)C(=O)c2ncccc21`, the Potency result is “inactive”.
The same measure for `CCCCCCOc1ccccc1C(N)=O`: “inactive”; for `C[C@@H](N)c1ccc(C(=O)Nc2ccnc3[nH]ccc23)cc1`: “inactive”; for `Cc1csc(NC(=O)c2sc3nc4c(c(C(F)(F)F)c3c2N)CCC4)n1`: “inactive”.
The same measure for `CN(C)CCCSc1ccccc1NC(=O)/C=C/c1ccccc1`: “inactive”.
For `CC(C)Oc1ccc2c(=O)c(-c3ccccc3)coc2c1`, the Potency entry was “inactive”.
Turning to `Oc1ccc([C@H]2CNCc3c2ccc(O)c3O)cc1O`, the Potency entry is “inactive”.
The value for `CN1CC[C@@]2(C)c3cc(OC(=O)Nc4ccccc4)ccc3N(C)[C@@H]12` was “inactive”; that for `COc1cc(NC(C)CCCN)c2ncccc2c1` (stereo not given) was “inactive”.
Consider `Cc1cc(O)c2ccccc2c1O`, for which the Potency result was “inactive”.
Turning to `CCCCCCCCCCCC(=O)[O][Sn]([CH2]CCC)([CH2]CCC)[O]C(=O)CCCCCCCCCCC`, the Potency entry was “inactive”.
The value for `O=c1c(-c2ccc(O)cc2)coc2cc(OC3O[C@H](CO)[C@H](O)[C@H](O)[C@H]3O)cc(O)c12` (stereo not given in full) was “inactive”; that for `Cc1ccc([N+](=O)[O-])[c]2c1[O][Hg]2` was “inactive”.
Take `COc1cccc2c1C(=O)c1c(O)c3c(c(O)c1C2=O)C[C@@](O)(C(=O)CO)CC3OC1CC(N2CCOC(OC)C2)C(O)C(C)O1` (stereo not given in full): the Potency was 0.436 µM (active).
As for `CC(O)CN1CCN(CC(=O)[O-])CCN(CC(=O)[O-])CCN(CC(=O)[O-])CC1.[Gd+3]` (stereo not given), the Potency entry was “inactive”.
Regarding `O=c1c(-c2ccc(O)cc2)coc2cc(O)ccc12`, the Potency entry is “inactive”.
For the compound `Cc1ccc(O)c(-n2nc3ccccc3n2)c1`, the Potency result is “inactive”.
Regarding `COC1(CS(=O)c2ccccc2)CCN(CCc2c[nH]c3ccc(F)cc23)CC1` (stereo not given), the Potency entry is “inactive”.
Regarding `COc1cccc(-c2cc(=O)c3ccccc3o2)c1N`, the Potency entry is “inactive”.
The value for `CN(C)c1ccc(N=NS(=O)(=O)O)cc1` was “inactive”.
Turning to `COc1ccc(-c2coc3cc(O)ccc3c2=O)cc1`, the Potency entry is “inactive”.
For `COc1ccc(C=CC(=O)Nc2ccccc2C(=O)O)cc1OC`, the Potency entry is “inactive”.
With `c1ccc2[nH]c(-c3cscn3)nc2c1`, the Potency result was “inactive”.
Take `O=C(O)c1cccc(-c2noc(-c3ccccc3F)n2)c1`: the Potency result was “inactive”.
In the case of `CNC1[C@H](O)C(O[C@@H]2C(O)C(O[C@H]3O[C@H]([C@@H](C)NC)CC[C@H]3N)[C@@H](N)C[C@H]2N)OC[C@]1(C)O` (stereo not given in full), the Potency entry is “inactive”.
The same measure for `Cc1cc(O)c2c(c1)C(=O)c1cc(O)cc(O)c1C2=O`: “inactive”; for `Cc1c(N)c(=O)n(-c2ccccc2)n1C`: “inactive”.
`Cc1ccc2c(n1)Oc1ccc(C(C)C(=O)OCC(=O)N(C)C)cc1C2` (stereo not given): the Potency entry was “inactive”.
In the case of `O=C(O)c1ccccc1NCCc1ccccc1`, the Potency result is “inactive”.
